# Experimental data from PubChem BioAssay (NCATS).
# Results filed as inconclusive are left out. Where a call stands in place of a potency, no number is given. A number with no mark means an inactive call. Calls of active or inactive are those of the source. Calls come from the whole dose curve; as a rule, active = well fitted curve in the direction sought with a large enough effect; inconclusive = small, poorly fitted or top-dose-only effect, or another doubt; inactive = no such curve, though single readings can be large; an effect the other way counts as inactive or inconclusive.
# Experiments:
# [1] = target: Rap guanine nucleotide exchange factor 4 (Homo sapiens) (UniProt Q8WZA2); experiment: Confirmatory qHTS for agonist of cAMP-regulated guanine nucleotide exchange factor 4 (EPAC2) (AID 1645884);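 note: nucleotide exchange releases bodipy-GDP from Rap1 and this lowers its fluorescence; nearly all actives have a fitted effect of over 65% in size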
# [2] = target: Rap guanine nucleotide exchange factor 4 (Homo sapiens) (UniProt Q8WZA2); experiment: Confirmatory qHTS for antagonist of cAMP-regulated guanine nucleotide exchange factor 4 (EPAC2) (AID 1645885); note: nearly all actives have a fitted effect of over 25% in size; note: potency is the fitted concentration of half-maximal effect
# [3] = target: Rap guanine nucleotide exchange factor 3 (Homo sapiens) (UniProt O95398); experiment: Counterscreen qHTS for antagonist of cAMP-regulated guanine nucleotide exchange factor 3 (EPAC1) (AID 1645888);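 note: fluorescence loss as bound BODIPY-GDP is released from Rap1B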
# In short: (§1)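 Rap1B–BODIPY-GDP (250 nM) with 50 uM GDP; compounds pin-transferred to 9.74 nM–152 uM final (activator) or from 7.32 nM upwards (inhibitor). Fluorescence Ex/Em 480/540 nm read at 5 and 30 min, then after adding cAMP or buffer, at room temperature.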
# [4] = target: Rap guanine nucleotide exchange factor 3 (Homo sapiens) (UniProt O95398); experiment: Confirmatory qHTS for agonist of cAMP-regulated guanine nucleotide exchange factor 3 (EPAC1) (AID 1645881);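 note: EPAC1 catalysed release of BODIPY-GDP from Rap1B seen as fluorescence loss; nearly all actives have a fitted effect of over 75% in size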
# [5] = target: Rap guanine nucleotide exchange factor 3 (Homo sapiens) (UniProt O95398); experiment: Counterscreen qHTS for agonist of cAMP-regulated guanine nucleotide exchange factor 3 (EPAC1) (AID 1645889); note: nearly all actives have a fitted effect of over 40% in size
# In short: as §1
# Chain of Rap guanine nucleotide exchange factor 3 (Homo sapiens) (O95398 whole entry, looked up): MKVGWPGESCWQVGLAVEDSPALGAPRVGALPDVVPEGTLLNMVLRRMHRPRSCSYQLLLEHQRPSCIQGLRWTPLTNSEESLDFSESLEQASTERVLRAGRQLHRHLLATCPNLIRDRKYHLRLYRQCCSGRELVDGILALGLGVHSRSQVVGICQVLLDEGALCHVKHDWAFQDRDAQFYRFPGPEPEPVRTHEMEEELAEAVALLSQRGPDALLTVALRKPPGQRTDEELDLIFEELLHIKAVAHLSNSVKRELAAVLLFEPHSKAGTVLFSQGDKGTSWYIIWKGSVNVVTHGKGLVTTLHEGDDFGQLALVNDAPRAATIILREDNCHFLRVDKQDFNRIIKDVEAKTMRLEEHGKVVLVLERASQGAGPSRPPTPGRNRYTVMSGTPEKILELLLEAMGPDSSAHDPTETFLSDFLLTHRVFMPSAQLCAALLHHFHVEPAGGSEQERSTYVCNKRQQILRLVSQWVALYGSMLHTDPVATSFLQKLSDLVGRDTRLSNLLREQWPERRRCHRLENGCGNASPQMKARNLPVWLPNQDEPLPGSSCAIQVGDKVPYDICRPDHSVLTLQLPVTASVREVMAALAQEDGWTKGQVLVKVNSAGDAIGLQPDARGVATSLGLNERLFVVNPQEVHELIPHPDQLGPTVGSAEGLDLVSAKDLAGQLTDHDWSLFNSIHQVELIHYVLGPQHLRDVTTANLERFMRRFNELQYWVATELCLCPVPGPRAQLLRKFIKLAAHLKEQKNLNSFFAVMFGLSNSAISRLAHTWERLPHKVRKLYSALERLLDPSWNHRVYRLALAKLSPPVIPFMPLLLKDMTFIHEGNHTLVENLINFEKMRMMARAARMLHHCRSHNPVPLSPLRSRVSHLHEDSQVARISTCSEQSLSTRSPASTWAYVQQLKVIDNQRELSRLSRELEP
# Chain of Rap guanine nucleotide exchange factor 4 (Homo sapiens) (Q8WZA2 whole entry, looked up): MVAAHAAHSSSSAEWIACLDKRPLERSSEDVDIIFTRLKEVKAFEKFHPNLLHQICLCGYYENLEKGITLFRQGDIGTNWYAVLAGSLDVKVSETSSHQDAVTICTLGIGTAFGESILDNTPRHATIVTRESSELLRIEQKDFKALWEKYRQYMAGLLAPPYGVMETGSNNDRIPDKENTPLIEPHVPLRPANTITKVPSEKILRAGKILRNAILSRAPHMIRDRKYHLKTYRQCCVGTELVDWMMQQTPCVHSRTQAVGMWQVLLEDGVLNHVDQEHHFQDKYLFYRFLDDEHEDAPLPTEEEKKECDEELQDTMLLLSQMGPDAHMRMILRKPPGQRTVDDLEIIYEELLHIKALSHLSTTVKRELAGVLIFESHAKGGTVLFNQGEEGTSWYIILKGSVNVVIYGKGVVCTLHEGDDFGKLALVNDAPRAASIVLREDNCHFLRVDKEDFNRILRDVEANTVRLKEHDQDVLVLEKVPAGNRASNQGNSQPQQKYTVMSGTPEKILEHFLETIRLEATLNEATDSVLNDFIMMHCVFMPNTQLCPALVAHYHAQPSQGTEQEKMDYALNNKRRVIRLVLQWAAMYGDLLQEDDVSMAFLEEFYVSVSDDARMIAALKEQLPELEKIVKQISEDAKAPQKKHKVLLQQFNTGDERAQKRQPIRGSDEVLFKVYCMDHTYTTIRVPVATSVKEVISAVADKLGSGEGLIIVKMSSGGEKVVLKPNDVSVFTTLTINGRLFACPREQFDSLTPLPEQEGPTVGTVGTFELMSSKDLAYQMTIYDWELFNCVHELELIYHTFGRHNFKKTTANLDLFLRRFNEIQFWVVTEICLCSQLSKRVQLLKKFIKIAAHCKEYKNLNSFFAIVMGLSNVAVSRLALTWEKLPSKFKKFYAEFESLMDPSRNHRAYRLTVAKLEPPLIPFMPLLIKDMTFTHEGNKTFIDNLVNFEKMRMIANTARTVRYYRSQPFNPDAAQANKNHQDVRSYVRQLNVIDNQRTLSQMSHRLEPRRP
compound,measurement,setting,value
Nc1ccc(Cl)cc1C(=O)c1ccccc1Cl,activation,[1],"8.81% [at 17.1 µM, percent relative to cAMP agonist control]"
same,"activity change, negative = inhibition",[2],-22.9% [at 12.7 µM]
same,"activity change, negative = inhibition",[3],-0.237% [at 30.8 µM]
COc1ccc(C2C=C(C)Oc3c2c(=O)oc2ccccc32)cc1OC (centres undefined),Potency,[4],inactive
same,Potency,[2],30.1 µM (active)
CCn1nc(/C=C/c2ccccc2)nc2c(=O)n(C)c(=O)nc1-2,Potency,[4],inactive
same,Potency,[1],inactive
same,outcome,[3],inactive
same,Potency,[5],inactive
